The nature of test [1]: ATG_TAL_CIS: Attagene CIS-FACTORIAL HepG2 Assay for human TAL Basal Promoter (AID 2282966; active means hit-call score of the fitted dose curve at least 0.9, where 1 is the maximum; inactive means score below 0.9;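 further: background control endpoint measuring basal TAL promoter reporter mRNA not a specific factor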). Conditions: HepG2 Attagene cis-factorial TAL promoter reporter; actives raise or lower the signal. In outline: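 Steps: transfect HepG2 with multiple reporter transcription units; dose 24 h; isolate RNA, reverse-transcribe, PCR-amplify, label with 6-FAM, digest with HpaI; resolve by capillary electrophoresis. Bidirectional fitting against DMSO baseline.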

The nature of test [2]: ATG_VDRE_CIS: Attagene CIS-FACTORIAL HepG2 Assay for human Vitamin D Receptor Element (VDRE) (AID 2282968; active means hit-call score of the fitted dose curve at least 0.9, where 1 is the maximum; inactive means score below 0.9). Conditions: HepG2 VDRE cis-reporter transcription, actives raise or lower the signal. In outline: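 Reporter mRNA induction, quantified by capillary electrophoresis of fluorescently labelled RT-PCR products, was read 24 h after dosing HepG2 cells carrying transiently transfected cis-regulated reporter units; gain or loss relative to DMSO.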

The target in test [3] is Estrogen receptor (Homo sapiens) (UniProt P03372). Kind of test: ATG_ERa_TRANS: Attagene TRANS-FACTORIAL HepG2 Assay for human Estrogen Receptor alpha (ERa) (AID 2282970). Conditions: HepG2 Attagene TRANS ERa GAL4 reporter, mRNA. In outline:
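Multiplexed cell-based reporter format in HepG2: chimeric ERa-Gal4 protein drives GAL4-UAS reporter transcription. Fluorescent reporter mRNA quantified by capillary electrophoresis 24 hours after dosing; endpoint fitted as signal gain against DMSO.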

For test [4], the target named is X-box-binding protein 1 (Homo sapiens) (UniProt P17861). Kind of test: ATG_Xbp1_CIS: Attagene CIS-FACTORIAL HepG2 Assay for human X-box Binding Protein 1 (XBP1) (AID 2282972; active means hit-call score of the fitted dose curve at least 0.9, where 1 is the maximum; inactive means score below 0.9). Conditions: HepG2 XBP1 cis-element reporter, Attagene multiplex; actives raise or lower the signal. A digest of the protocol:
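HepG2 cells transiently transfected with multiple cis-element reporter units report endogenous TF activity; 24 h exposure, then reporter mRNA measured by RT-PCR, 6-FAM labelling, HpaI digestion and capillary electrophoresis. Bidirectional fitting versus DMSO.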

Test [5] in a line: ATG_GAL4_TRANS: Attagene TRANS-FACTORIAL HepG2 Assay for GAL4 (Internal Marker) (AID 2282976). The note with it: HepG2 Attagene TRANS GAL4 internal marker reporter. A digest of the protocol: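 Liver HepG2 line bearing multiplexed GAL4-UAS reporter constructs; 24 h chemical treatment. Transcripts were quantified as fluorescent fragments on capillary electrophoresis after RT-PCR and HpaI cut, with activity fitted upward from DMSO.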

Test [6] deals with Glucocorticoid receptor (Homo sapiens) (UniProt P04150). The test can be described thus: ATG_GR_TRANS: Attagene TRANS-FACTORIAL HepG2 Assay for human Glucocorticoid Receptor (GR) (AID 2282978).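 Further: activators score as hits since higher reporter transcript over DMSO is fitted.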 The note with it: HepG2 Attagene TRANS GR reporter, mRNA transcription. A digest of the protocol:
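Transiently transfected HepG2 cells express chimeric NR-GAL4 proteins acting on GAL4-UAS reporter units. Compounds are applied for 24 h. mRNA induction over DMSO is measured by capillary electrophoresis.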

Test [7] concerns the target Oxysterols receptor LXR-alpha (Homo sapiens) (UniProt Q13133). The test can be described thus: ATG_LXRa_TRANS: Attagene TRANS-FACTORIAL HepG2 Assay for human Liver X Receptor alpha (LXRa) (AID 2282980). The note with it: HepG2 Attagene TRANS reporter, LXRa transactivation. In outline:
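In this multiplexed TRANS system, compounds act on HepG2 cells carrying GAL4-UAS reporter units and a receptor-GAL4 fusion for 24 h. Induced reporter RNA is amplified, fluorescently labelled and sized by capillary electrophoresis, with DMSO as baseline.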

For test [8], the target named is Oxysterols receptor LXR-beta (Homo sapiens) (UniProt P55055). The test can be described thus: ATG_LXRb_TRANS: Attagene TRANS-FACTORIAL HepG2 Assay for human Liver X Receptor beta (LXRb) (AID 2282981). Conditions: HepG2 Attagene TRANS GAL4-LXRb reporter, mRNA. In outline:
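Transient transfection HepG2 (multiplexed RTUs, GAL4-UAS); NR-Gal4 chimera; 24 h exposure; RNA → RT-PCR → 6-FAM primer extension → HpaI → CE; increase vs DMSO.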

The nature of test [9]: ATG_M_06_TRANS: Attagene TRANS-FACTORIAL HepG2 Assay for M06 Transcription Factor (Internal Marker) (AID 2282983).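 Further: reporter transcript level by RT-PCR then capillary electrophoresis fluorescence.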 Conditions: HepG2 Attagene TRANS M06 internal marker reporter. A digest of the protocol: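 Internal-marker background readout from a multiplexed TRANS reporter system in HepG2; 24 h dosing; mRNA induction quantified by RT-PCR plus capillary electrophoresis fluorescence; DMSO as negative control and baseline.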

For test [10], the target named is Nuclear receptor subfamily 4 group A member 2 (Homo sapiens) (UniProt P43354). Kind of test: ATG_NURR1_TRANS: Attagene TRANS-FACTORIAL HepG2 Assay for human Nuclear Receptor Related Protein 1 (NURR1) (AID 2282985). The note with it: HepG2 Attagene TRANS reporter, mRNA readout. In outline:
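Transient transfection of HepG2, human liver cells, with multiple GAL4-UAS reporter transcription units. Cells dosed 24 h, RNA isolated, reverse-transcribed, PCR-amplified, FAM-labelled, HpaI-digested, sized by capillary electrophoresis. DMSO served as negative control.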

Test [11] addresses Transcriptional activator Myb (Homo sapiens) (UniProt P10242). The test can be described thus: ATG_Myb_CIS: Attagene CIS-FACTORIAL HepG2 Assay for human Myeloblastosis (Myb) Proto-Oncogene Transcription Factor (AID 2282986; active means hit-call score of the fitted dose curve at least 0.9, where 1 is the maximum; inactive means score below 0.9). Conditions: HepG2 Attagene CIS-FACTORIAL Myb reporter transcription; actives raise or lower the signal. In outline:
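Using HepG2 liver cells bearing transiently transfected cis-promoter reporter constructs, the assay measures induction or loss of reporter mRNA after 24 hours of dosing. Detection used fluorescently labeled RT-PCR products separated by capillary electrophoresis.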

The target of test [12] is Nuclear respiratory factor 1 (Homo sapiens) (UniProt Q16656). Kind of test: ATG_NRF1_CIS: Attagene CIS-FACTORIAL HepG2 Assay for human Nuclear Respiratory Factor 1 (NRF1) Orphan Gene (AID 2282987; active means hit-call score of the fitted dose curve at least 0.9, where 1 is the maximum; inactive means score below 0.9). The note with it: HepG2 NRF1 cis-element reporter, Attagene multiplex; actives raise or lower the signal. In outline: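 Reporter mRNA induction or loss in HepG2 cells after 24 h dosing; cis-regulated reporter constructs report endogenous transcription-factor activity. Quantified by RT-PCR/capillary electrophoresis fluorescence, DMSO-referenced.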

The target of test [13] is Steroid hormone receptor ERR1 (Homo sapiens) (UniProt P11474). Kind of test: ATG_ERRa_TRANS: Attagene TRANS-FACTORIAL HepG2 Assay for human Estrogen-Related Receptor alpha (ERRa) (AID 2282971). The note with it: HepG2 Attagene TRANS reporter, ERRa transactivation. A digest of the protocol: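 Signal gain relative to DMSO for an ERRa-Gal4 chimeric receptor, read as reporter mRNA by RT-PCR/capillary electrophoresis. Human HepG2 liver cells, transient multiplex reporter transfection, 24 h chemical exposure.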

Test [14] is described as follows: ATG_M_19_TRANS: Attagene TRANS-FACTORIAL HepG2 Assay for M19 Transcription Factor (Internal Marker) (AID 2282974). The note with it: HepG2 Attagene TRANS-FACTORIAL M19 internal marker reporter. A digest of the protocol:
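Multiplexed TRANS format: HepG2 liver cells bearing transient GAL4-UAS reporter units, chemical treatment 24 h, reporter transcripts quantified by RT-PCR plus capillary electrophoresis. DMSO defines baseline.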

The target in test [15] is Hepatocyte nuclear factor 4-alpha (Homo sapiens) (UniProt P41235). The test can be described thus: ATG_HNF4a_TRANS: Attagene TRANS-FACTORIAL HepG2 Assay for human Hepatocyte Nuclear Factor 4 alpha (HNF4a) (AID 2282982). Conditions: HepG2 HNF4a transactivation reporter, mRNA readout. In outline: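 Readout is fluorescent reporter-transcript fragments resolved by capillary electrophoresis after RT-PCR from HepG2 cells dosed for 24 h. Cells carried transfected GAL4-UAS reporter constructs measuring exogenous NR-GAL4 chimera activity; DMSO served as baseline.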

Test [16] can be described thus: ATG_M_32_TRANS: Attagene TRANS-FACTORIAL HepG2 Assay for M32 Transcription Factor (Internal Marker) (AID 2282984).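 Further: transcript level of a background control reporter unit measured by RT-PCR and capillary electrophoresis.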 Conditions: HepG2 Attagene TRANS M32 internal marker reporter. In outline: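 Measures reporter mRNA induction in human HepG2 liver cells after 24 h chemical treatment. Transcripts from transiently transfected GAL4-UAS reporter units are amplified, fluorescently labelled and sized by capillary electrophoresis; gain of signal relative to DMSO.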

The target in test [17] is Estrogen-related receptor gamma (Homo sapiens) (UniProt P62508). Kind of test: ATG_ERRg_TRANS: Attagene TRANS-FACTORIAL HepG2 Assay for human Estrogen-Related Receptor gamma (ERRg) (AID 2282977).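 Further: hits increase reporter signal over DMSO so potencies reflect activators.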 Conditions: HepG2 Attagene TRANS reporter, ERRg transactivation. In outline: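 Transfect HepG2 with multiple GAL4-UAS reporter transcription units; dose chemicals 24 h; isolate RNA, reverse-transcribe with oligo(dT), PCR-amplify, label with 6-FAM, digest with HpaI; size fragments by capillary electrophoresis. DMSO serves as negative control.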

Test [18] concerns the target Bile acid receptor (Homo sapiens) (UniProt Q96RI1). The test can be described thus: ATG_FXR_TRANS: Attagene TRANS-FACTORIAL HepG2 Assay for Farnesoid X Receptor (FXR) (AID 2282979).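 Further: hits raise reporter mRNA above DMSO so AC50 marks FXR activation.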 The note with it: HepG2 Attagene TRANS FXR-GAL4 reporter transcription. In outline:
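After 24 h chemical treatment of transfected HepG2 cells, GAL4-UAS reporter transcripts driven by an exogenous FXR-GAL4 fusion were measured by RT-PCR and capillary electrophoresis. Increases over DMSO were fitted.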

Test [19] deals with Nuclear receptor subfamily 1 group I member 3 (Homo sapiens) (UniProt Q14994). Kind of test: ATG_CAR_TRANS: Attagene TRANS-FACTORIAL HepG2 Assay for human Constitutive Androstane Receptor (CAR) (AID 2282969).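 Further: activators raise reporter mRNA above DMSO so AC50 marks induction.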 The note with it: HepG2 Attagene TRANS-FACTORIAL CAR reporter. A digest of the protocol: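 Readout is reporter mRNA induction, quantified by fluorescent primer extension and capillary electrophoresis after RT-PCR. Cells were HepG2 transiently carrying chimeric NR-Gal4 constructs with GAL4-UAS reporters, treated for 24 h; activity scored upward from DMSO.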

Records with an inconclusive call do not appear. Calls of active or inactive are those of the source. How the source made its calls, unless noted: active means hit-call score of the fitted dose curve at least 0.9, where 1 is the maximum; inconclusive means response in the unintended direction; inactive means score below 0.9.

Chain of X-box-binding protein 1 (Homo sapiens) (P17861 whole entry, looked up): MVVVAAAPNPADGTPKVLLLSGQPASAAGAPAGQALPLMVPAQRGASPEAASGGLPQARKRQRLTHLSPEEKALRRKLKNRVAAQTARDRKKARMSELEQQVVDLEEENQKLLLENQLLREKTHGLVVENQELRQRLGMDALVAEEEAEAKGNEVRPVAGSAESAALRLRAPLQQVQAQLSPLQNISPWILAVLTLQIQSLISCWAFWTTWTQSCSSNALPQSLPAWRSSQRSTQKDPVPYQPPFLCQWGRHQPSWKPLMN
Chain of Oxysterols receptor LXR-alpha (Homo sapiens) (Q13133 whole entry, looked up, the tested form may be a part): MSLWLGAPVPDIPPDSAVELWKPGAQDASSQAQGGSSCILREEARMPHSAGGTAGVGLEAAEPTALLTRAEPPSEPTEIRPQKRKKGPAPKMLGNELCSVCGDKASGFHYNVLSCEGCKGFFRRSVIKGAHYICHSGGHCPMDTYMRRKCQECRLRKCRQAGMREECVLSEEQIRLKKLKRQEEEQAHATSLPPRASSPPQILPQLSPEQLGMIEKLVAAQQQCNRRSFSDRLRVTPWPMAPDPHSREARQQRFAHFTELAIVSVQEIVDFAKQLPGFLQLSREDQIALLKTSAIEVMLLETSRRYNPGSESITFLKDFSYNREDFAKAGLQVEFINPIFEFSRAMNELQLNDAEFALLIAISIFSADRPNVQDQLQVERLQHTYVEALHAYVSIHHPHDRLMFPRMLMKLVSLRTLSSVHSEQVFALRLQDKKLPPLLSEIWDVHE
Chain of Nuclear receptor subfamily 4 group A member 2 (Homo sapiens) (P43354 whole entry, looked up, the tested form may be a part): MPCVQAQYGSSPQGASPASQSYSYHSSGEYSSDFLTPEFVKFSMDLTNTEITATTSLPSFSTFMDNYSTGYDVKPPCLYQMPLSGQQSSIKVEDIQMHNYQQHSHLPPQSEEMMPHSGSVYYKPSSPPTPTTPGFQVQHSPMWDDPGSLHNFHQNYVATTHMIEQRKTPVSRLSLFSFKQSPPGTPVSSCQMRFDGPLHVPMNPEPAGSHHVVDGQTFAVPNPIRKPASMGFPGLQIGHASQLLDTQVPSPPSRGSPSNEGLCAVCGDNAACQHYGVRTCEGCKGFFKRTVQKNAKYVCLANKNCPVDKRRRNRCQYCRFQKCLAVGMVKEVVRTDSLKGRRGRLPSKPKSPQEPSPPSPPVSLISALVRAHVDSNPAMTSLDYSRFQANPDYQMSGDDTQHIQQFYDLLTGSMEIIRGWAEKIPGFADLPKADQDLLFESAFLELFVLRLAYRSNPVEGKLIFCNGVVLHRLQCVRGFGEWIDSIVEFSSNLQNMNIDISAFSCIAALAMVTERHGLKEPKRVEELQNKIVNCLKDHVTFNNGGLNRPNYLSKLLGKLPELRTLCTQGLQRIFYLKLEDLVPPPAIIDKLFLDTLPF
Chain of Transcriptional activator Myb (Homo sapiens) (P10242 whole entry, looked up): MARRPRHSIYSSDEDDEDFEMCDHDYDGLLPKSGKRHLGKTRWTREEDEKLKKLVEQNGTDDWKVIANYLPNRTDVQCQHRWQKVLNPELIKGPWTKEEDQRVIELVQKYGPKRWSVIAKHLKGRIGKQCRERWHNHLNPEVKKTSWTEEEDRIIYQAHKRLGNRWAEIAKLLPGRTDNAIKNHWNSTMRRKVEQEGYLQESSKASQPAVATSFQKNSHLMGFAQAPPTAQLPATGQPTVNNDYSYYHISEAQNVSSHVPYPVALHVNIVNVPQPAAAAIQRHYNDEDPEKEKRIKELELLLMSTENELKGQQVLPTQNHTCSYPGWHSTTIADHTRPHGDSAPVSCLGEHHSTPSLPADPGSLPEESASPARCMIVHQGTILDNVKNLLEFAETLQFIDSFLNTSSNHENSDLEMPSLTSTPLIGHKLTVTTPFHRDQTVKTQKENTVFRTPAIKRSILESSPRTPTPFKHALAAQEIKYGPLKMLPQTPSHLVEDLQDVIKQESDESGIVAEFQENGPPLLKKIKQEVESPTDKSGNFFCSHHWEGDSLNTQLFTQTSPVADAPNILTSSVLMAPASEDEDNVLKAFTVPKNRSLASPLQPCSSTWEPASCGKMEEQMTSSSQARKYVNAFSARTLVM
Chain of Estrogen receptor (Homo sapiens) (P03372 whole entry, looked up, the tested form may be a part): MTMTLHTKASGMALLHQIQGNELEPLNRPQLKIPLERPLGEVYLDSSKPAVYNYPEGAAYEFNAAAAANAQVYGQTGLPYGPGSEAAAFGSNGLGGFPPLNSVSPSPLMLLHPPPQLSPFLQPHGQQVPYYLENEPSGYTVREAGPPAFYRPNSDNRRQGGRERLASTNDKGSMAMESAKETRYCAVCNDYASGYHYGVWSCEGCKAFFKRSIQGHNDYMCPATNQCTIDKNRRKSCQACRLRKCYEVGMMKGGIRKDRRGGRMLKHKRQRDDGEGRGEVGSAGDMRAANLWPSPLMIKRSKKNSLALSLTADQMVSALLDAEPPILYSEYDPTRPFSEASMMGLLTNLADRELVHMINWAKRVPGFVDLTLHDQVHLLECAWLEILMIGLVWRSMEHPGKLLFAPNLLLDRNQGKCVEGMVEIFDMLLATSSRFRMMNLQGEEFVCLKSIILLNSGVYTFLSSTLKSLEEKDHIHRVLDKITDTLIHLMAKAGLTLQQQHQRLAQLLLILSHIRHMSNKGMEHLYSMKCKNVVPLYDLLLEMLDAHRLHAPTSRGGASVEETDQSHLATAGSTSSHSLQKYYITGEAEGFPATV
Chain of Hepatocyte nuclear factor 4-alpha (Homo sapiens) (P41235 whole entry, looked up, the tested form may be a part): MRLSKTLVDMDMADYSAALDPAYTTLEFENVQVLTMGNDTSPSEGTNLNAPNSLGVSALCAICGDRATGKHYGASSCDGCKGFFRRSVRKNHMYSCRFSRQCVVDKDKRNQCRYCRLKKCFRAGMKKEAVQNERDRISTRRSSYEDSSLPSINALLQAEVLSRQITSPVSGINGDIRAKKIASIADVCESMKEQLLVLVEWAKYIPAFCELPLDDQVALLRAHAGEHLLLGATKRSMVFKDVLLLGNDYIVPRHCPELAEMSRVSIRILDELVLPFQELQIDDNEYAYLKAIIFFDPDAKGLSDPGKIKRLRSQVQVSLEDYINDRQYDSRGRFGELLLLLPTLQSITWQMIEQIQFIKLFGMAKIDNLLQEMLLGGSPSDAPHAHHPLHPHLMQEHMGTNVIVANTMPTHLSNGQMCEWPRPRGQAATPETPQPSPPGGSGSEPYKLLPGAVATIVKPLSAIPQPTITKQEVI
Chain of Nuclear respiratory factor 1 (Homo sapiens) (Q16656 whole entry, looked up): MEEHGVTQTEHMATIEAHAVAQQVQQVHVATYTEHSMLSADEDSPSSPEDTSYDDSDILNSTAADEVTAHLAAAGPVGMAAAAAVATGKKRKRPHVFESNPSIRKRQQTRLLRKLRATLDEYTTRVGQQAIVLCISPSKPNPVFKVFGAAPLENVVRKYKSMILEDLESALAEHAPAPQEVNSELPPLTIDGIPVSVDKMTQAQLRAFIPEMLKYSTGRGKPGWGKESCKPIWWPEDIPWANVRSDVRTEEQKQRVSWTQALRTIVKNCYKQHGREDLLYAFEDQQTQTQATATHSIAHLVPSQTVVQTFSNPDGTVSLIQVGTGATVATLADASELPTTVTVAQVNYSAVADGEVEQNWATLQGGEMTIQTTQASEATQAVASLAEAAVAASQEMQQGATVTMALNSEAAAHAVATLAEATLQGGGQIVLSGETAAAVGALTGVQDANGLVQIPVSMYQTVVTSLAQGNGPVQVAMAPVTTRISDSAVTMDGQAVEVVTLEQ
Chain of Glucocorticoid receptor (Homo sapiens) (P04150 whole entry, looked up, the tested form may be a part): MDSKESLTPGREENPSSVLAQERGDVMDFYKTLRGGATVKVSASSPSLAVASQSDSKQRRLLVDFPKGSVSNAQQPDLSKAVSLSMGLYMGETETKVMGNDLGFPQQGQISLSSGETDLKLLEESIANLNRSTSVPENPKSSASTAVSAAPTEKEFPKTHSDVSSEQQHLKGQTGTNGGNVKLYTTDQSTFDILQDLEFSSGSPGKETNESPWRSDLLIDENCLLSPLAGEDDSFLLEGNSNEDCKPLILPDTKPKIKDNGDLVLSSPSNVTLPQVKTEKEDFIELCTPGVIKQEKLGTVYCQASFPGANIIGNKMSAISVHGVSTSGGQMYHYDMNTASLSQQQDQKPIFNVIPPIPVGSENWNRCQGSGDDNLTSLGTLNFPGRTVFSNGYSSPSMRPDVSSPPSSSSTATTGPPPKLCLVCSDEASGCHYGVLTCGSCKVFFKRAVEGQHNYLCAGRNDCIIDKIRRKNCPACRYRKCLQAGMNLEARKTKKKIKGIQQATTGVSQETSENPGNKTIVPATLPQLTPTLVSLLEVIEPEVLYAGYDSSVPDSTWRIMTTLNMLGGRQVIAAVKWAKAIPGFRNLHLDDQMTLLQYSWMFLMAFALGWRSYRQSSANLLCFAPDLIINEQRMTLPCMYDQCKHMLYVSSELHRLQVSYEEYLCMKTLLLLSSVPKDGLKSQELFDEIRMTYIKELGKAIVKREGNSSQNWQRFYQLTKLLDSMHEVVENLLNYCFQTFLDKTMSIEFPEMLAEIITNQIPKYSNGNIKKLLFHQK
Chain of Oxysterols receptor LXR-beta (Homo sapiens) (P55055 whole entry, looked up, the tested form may be a part): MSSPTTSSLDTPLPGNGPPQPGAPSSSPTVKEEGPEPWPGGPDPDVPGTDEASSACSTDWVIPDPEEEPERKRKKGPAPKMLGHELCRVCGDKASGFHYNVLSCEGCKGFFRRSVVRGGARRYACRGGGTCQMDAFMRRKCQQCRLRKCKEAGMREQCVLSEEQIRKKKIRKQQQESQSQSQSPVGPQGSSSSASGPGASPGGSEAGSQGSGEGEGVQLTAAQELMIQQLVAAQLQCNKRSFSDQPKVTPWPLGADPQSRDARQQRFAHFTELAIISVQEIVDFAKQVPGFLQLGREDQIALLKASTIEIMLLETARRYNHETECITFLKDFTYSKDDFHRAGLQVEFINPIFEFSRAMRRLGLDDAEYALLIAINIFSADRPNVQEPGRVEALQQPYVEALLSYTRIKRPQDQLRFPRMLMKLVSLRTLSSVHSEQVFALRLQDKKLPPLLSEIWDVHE

`CC(C)(C)NC(N)=O`: the outcome in test [1], in test [2], in test [3], in test [4], in test [5] and in test [6] was inactive. Also, the result in test [7], in [8], in [9], in test [10], in [11] and in test [12] was inactive.

For the compound `O=C(COc1ccc(Cl)cc1)N1CCN(Cc2ccc3c(c2)OCO3)CC1`, the compound was classed as inactive in test [1], in [2], in test [3], in test [13], in test [4] and in test [14]. In addition, the result in test [5], in [15], in [16], in test [11] and in [12] was inactive. In addition, the half-maximal activity concentration (AC50) in [10] was 67 µM (active).

Take `C=CC(C)(O)CCC=C(C)CCC=C(C)C` (stereo unspecified): the AC50 in test [1] was 166 µM (active); in [4], 120 µM (active); in test [11] it was 163 µM (active). Also, the call in [6], in [7] and in [9] was inactive.

`CCCCCNCCCCC`: the compound was classed as inactive in [1], in test [2], in test [4], in [5], in test [15] and in test [11]. In test [12], the compound was called inactive.

On to `Sc1nc(S)nc(S)n1`, for which the outcome in test [1], in test [2], in [4], in [5], in [8] and in test [15] was inactive. Besides, the compound was called inactive in test [9], in test [16], in test [10] and in [11].

On to `OCCN1CCNCC1`, for which the compound was called inactive in [1], in [2], in [4], in test [5], in test [17] and in [6]. Moreover, the outcome in [18], in test [8], in [15], in [9], in [10] and in [11] was inactive. Also, the compound was classed as inactive in [12].

In the case of `NC(=O)Nc1ccc(Cl)cc1`, the compound was called inactive in test [1], in test [2], in test [3], in test [13], in test [4] and in test [14]. Also, the call in [6], in [7], in [15], in [16], in test [11] and in [12] was inactive.

With `O=C(O)CCCCCCCC(=O)O`, the compound was called inactive in [1], in test [19], in test [4], in [8], in test [15] and in [16]. Besides, the compound was classed as inactive in [11] and in test [12].

Take `CC1=CC(=O)NS(=O)(=O)O1`: the outcome in test [1], in [2], in test [4], in test [14], in test [7] and in test [8] was inactive. In addition, the compound was classed as inactive in [15], in test [9], in [16], in test [11] and in test [12].

Regarding `CCCCOCCOCCOCCOCCO`, the result in test [1], in test [2], in test [4], in [5], in test [7] and in [15] was inactive. The result in [16], in [10], in test [11] and in [12] was inactive.

(Values after PubChem BioAssay (EPA / NIEHS).)
